Screening data: PubChem, several laboratories
ARNT-TACC3 inh: disruptors of ARNT/TACC3 protein interaction, primary screen, biochemical, AlphaScreen, single concentration. Transforming acidic coiled-coil-containing protein 3 (Homo sapiens), Q9Y6A5. AlphaScreen His-ARNT PAS-B/GST-TACC3 binding, luminescence; TACC3 fragment carries E629A point mutation. inhibition, % at 9.99 µM. actives 0.66% (n = 390,000). AID 623870, 2012;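 active = mean inhibition of replicates at least 50% and at least half of replicates each reaching 50%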
AI-2 QS modul: Vibrio harveyi AI-2 quorum sensing modulators, primary screen, JMH597 strain, luminescence/OD600 ratio | activity change, % at 7.5 µM | Vibrio harveyi JMH597 AI-2 luminescence/OD600 ratio, 9 h; active compounds read low; strain lacks LuxN and CqsS sensors; 0 = neutral-control median | actives 0.4% (n = 300,000) | AID 2094, 2009; in the data active = activity change below about -75%, passing the limit was not always enough;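 note: luminescence divided by OD600 gain over 9 h not by final OD600 alone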
sPLA2-III inh: human group III sPLA2 inhibitors, primary screen, biochemical, QFRET, BODIPY PC-A2 liposome substrate. AID 743126, 2013. inhibition, % at 12.2 µM. actives 0.56% (n = 370,000). QFRET BODIPY PC-A2 liposome hydrolysis, fluorescence. Group 3 secretory phospholipase A2 (Homo sapiens), Q9NZ20;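 active = inhibition above mean plus 3 SD of compounds lying within the high and low control bounds, cut at about 19% in these data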
Target sequence (Q9NZ20 whole entry, looked up): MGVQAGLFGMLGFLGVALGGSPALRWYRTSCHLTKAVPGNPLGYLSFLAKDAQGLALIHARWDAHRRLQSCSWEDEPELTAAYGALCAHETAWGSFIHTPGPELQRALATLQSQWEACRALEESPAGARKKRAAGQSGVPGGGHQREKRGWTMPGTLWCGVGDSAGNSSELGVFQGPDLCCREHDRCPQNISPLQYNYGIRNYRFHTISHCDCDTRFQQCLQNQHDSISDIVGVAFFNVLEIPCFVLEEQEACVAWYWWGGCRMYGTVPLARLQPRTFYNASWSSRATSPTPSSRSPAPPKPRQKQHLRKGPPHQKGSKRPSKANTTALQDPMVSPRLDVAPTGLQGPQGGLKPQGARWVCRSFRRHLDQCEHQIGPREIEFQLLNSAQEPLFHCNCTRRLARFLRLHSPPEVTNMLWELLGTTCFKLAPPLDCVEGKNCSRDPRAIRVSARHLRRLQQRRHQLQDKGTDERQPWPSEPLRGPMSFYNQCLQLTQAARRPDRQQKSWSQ
Rin1 Abl inh: inhibitors of Rin1-Abl protein binding, primary screen, biochemical, TR-FRET | Tyrosine-protein kinase ABL1 (Homo sapiens) + Ras and Rab interactor 1 (Homo sapiens), … | inhibition, % at 7.35 µM | actives 0.4% (n = 360,000) | AID 588664, 2011; in the data active = inhibition above about 5%, passing the limit was not always enough
Rin1-Abl confirm: Rin1-Abl binding inhibitor retest, confirmation, biochemical, TR-FRET; shares compounds with Rin1 Abl inh; purified proteins; inhibition, % at 7.35 µM; actives 49% (n = 1,300)
GFP quench: GFP fluorescence inhibitors and quenchers, artefact control for Rin1-Abl interaction inhibitor project, biochemical; inhibitors/quenchers counterscreen; shares compounds with Rin1 Abl inh; actives 8.5% (n = 1,300); inhibition, % at 6.75 µM;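 note: ABL1-eGFP fusion protein alone without its partner RIN1-SBP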
GFP quench dose: GFP fluorescence inhibitors and quenchers, dose response, artefact control for Rin1-Abl interaction inhibitor project, biochemical | shares compounds with Rin1 Abl inh | GFP fluorescence interference/quenching counterscreen | IC50, µM | 230 tested, under 10 active; call rule not given here;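 note: ABL1-eGFP fusion protein alone without its RIN1 binding partner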
Each line names hits and unclear results; the compound was inactive in the other large screens (follow-up assays come after a bar, where shown). Shown are actives, neighbours in structure and some others; about 1.5% of the full set was active somewhere. Cut-off read from the data, not from the text of the source, unless noted: active = inhibition above about 6.5%; inactive = the rest.

C#CCOCCOCCOCCNc1nc(N2CCN(C(=O)CCCCCCCCCCNC(=O)Cn3cc(CCCCCN)nn3)CC2)nc(N2CCN(C(=O)CCCCCCCCCCNC(=O)[C@@H](CCSC)n3cc(CCO)nn3)CC2)n1	Rin1 Abl inh 13.9 (no result: ARNT-TACC3 inh, AI-2 QS modul, sPLA2-III inh) | Rin1-Abl confirm 13.5 | GFP quench inactive
O=C1CCCC(O)=C1N=Nc1ccc(C(=O)O)cc1	Rin1 Abl inh 6.7 | Rin1-Abl confirm inactive | GFP quench inactive
CC1NC(=O)NC1CCCCCC(=O)Nc1ccc(F)cc1 (stereo not drawn)	Rin1 Abl inh 84 | Rin1-Abl confirm 98 | GFP quench inactive | GFP quench dose inactive
[C-]#[N+][C@H](O[C@@H]1O[C@H](CO)[C@@H](O)[C@H](O)[C@H]1O)c1ccccc1	none
CCCCCCSc1ccc([C@@H]2[C@@H]3C(=O)N(CC)C(=O)[C@@H]3[C@]3(C(=O)OC)CCCCN23)cc1	none (no result: AI-2 QS modul)
O=C(C[C@@H]1CC[C@H]2[C@@H](COC[C@@H](O)CN2S(=O)(=O)c2ccccc2F)O1)NCc1ccccc1F	none (no result: AI-2 QS modul, sPLA2-III inh, Rin1 Abl inh)
O=C(Nc1ccccc1Cl)c1ccc2ccccc2c1	Rin1 Abl inh 7.6 (no result: ARNT-TACC3 inh) | Rin1-Abl confirm inactive | GFP quench inactive
CO[C@H]1CN(C)C(=O)c2cc(NC(=O)c3cccc(F)c3)ccc2OC[C@H](C)NC[C@H]1C	none (no result: AI-2 QS modul, sPLA2-III inh, Rin1 Abl inh)
COc1ccc(NC(=O)CN(C)C(=O)c2ccc3c(c2)CC(c2ccccc2)OC3=O)cc1 (stereo not drawn)	Rin1 Abl inh 8.1 (no result: ARNT-TACC3 inh, AI-2 QS modul) | Rin1-Abl confirm inactive | GFP quench inactive
O=S(=O)(c1ccc2c(c1)oc1ccccc12)N1CCOCC1	Rin1 Abl inh 8.5 | Rin1-Abl confirm inactive | GFP quench inactive
Cc1ccccc1NC(=O)Nc1ccc(C(F)(F)F)cc1	Rin1 Abl inh 9.0 (no result: ARNT-TACC3 inh) | Rin1-Abl confirm inactive | GFP quench inactive
CCOC(=O)c1ccc(NC(=S)Nc2cccc(C)n2)cc1	none
COCC#Cc1ccc2c(c1)O[C@@H](CN(C)Cc1ccccc1)[C@H](C)CN([C@@H](C)CO)S2(=O)=O	none (no result: AI-2 QS modul, sPLA2-III inh, Rin1 Abl inh)
COc1cccc(NC(=O)N2C[C@H](O)COC[C@H]3O[C@H](CC(=O)NC4CCC4)CC[C@@H]32)c1	none (no result: AI-2 QS modul, sPLA2-III inh, Rin1 Abl inh)
O=C(C[C@@H]1C[C@@H]2c3cc(NC(=O)c4cccnc4)ccc3O[C@@H]2[C@H](CO)O1)NCc1cccc(F)c1	none (no result: AI-2 QS modul, sPLA2-III inh, Rin1 Abl inh)
COCCCn1c(-c2ccc(Cl)cc2)n[nH]c1=S	none
NC(=S)NN=Cc1cc(-c2cccc(N)c2)ccn1	Rin1 Abl inh 11.0 (no result: ARNT-TACC3 inh, AI-2 QS modul) | Rin1-Abl confirm 13.8 | GFP quench inactive
CS/C(=N\S(=O)(=O)c1cccs1)Nc1ccc(F)c(Cl)c1	Rin1 Abl inh 5.0 | Rin1-Abl confirm inactive | GFP quench inactive
CN1CCc2cccc3c2[C@@H]1Cc1ccc(O)c(O)c1-3	Rin1 Abl inh 17 (no result: sPLA2-III inh) | Rin1-Abl confirm 12 | GFP quench 13
O=C(C[C@H]1CC[C@H]2[C@@H](COC[C@@H](O)CN2C(=O)c2ccccc2)O1)N1CCc2ccccc2C1	none (no result: AI-2 QS modul, sPLA2-III inh, Rin1 Abl inh)
CC(=O)c1ccc(OC(C)C)c(CN2CCCCC2)c1	Rin1 Abl inh 8.6 | Rin1-Abl confirm inactive | GFP quench inactive
CCOC(=O)c1ccc(CNC(=O)C(Cc2c[nH]c3ccccc23)NC(C)=O)o1 (stereo not drawn)	Rin1 Abl inh 8.1 | Rin1-Abl confirm inactive | GFP quench inactive
CN=c1scc(-c2ccccc2F)n1/N=C/c1ccc(O)c(O)c1O	ARNT-TACC3 inh 53, Rin1 Abl inh 6.3 | Rin1-Abl confirm 8.8 | GFP quench 6.7
COc1ccc(/C=C2/C(=O)N(c3ccccc3)N=C2C)cc1OC	Rin1 Abl inh 18.5 | Rin1-Abl confirm inactive | GFP quench inactive
O=C(COC(=O)/C=C/c1ccccc1)Nc1ccc2c(c1)OCCO2	none (no result: AI-2 QS modul)
Cc1ccccc1C(=O)NNC(=S)NC(=O)c1ccccc1	none
O=C(O)c1cccc(COc2ccccc2Cl)c1	none
Cn1cc(SCC(=O)Nc2nc3ccccc3s2)c2ccccc21	Rin1 Abl inh 7.0 (no result: ARNT-TACC3 inh) | Rin1-Abl confirm inactive | GFP quench inactive
CCOCc1nnc(NC(=O)c2c(OC)cccc2OC)s1	Rin1 Abl inh 21.7 | Rin1-Abl confirm 24.4 | GFP quench inactive | GFP quench dose inactive
COC(=O)C[C@H]1CC[C@@H]2[C@H](COc3ccc(NC(=O)c4ccc(OC)cc4)cc3C(=O)N2C)O1	none (no result: AI-2 QS modul, sPLA2-III inh, Rin1 Abl inh)
COc1cc(OC)cc(-c2oc(=O)c3cc(OC)c(OC)cc3c2C#CCCO)c1	Rin1 Abl inh 29 (no result: AI-2 QS modul) | Rin1-Abl confirm 76 | GFP quench inactive
CC1(c2ccc(Cl)cc2)NC(=O)N(CC(=O)NCc2ccc(F)cc2)C1=O (stereo not drawn)	none
CN1C(=O)c2cc(NC(=O)C3CCOCC3)ccc2OC[C@H]2O[C@H](CC(=O)NCc3ccccc3F)CC[C@H]21	none (no result: AI-2 QS modul, sPLA2-III inh, Rin1 Abl inh)
CC(C)(C)[C@H]1C=C(C(=O)N2CCN(Cc3ccccc3)CC2)O[C@@H](OCCCCO)C1	Rin1 Abl inh 15.7 | Rin1-Abl confirm inactive | GFP quench inactive
COc1cc2c(cc1OC)C(c1cc([N+](=O)[O-])ccc1O)NCC2 (stereo not drawn)	none
CCOc1ccc(NC(=S)NC(=O)c2c(Br)cnn2C)c([N+](=O)[O-])c1	none
COc1ccc(C(=O)CC(C#N)c2ccc3c(c2)OCO3)cc1OC (stereo not drawn)	Rin1 Abl inh 11 (no result: ARNT-TACC3 inh, AI-2 QS modul) | Rin1-Abl confirm inactive | GFP quench inactive
COc1cc2c(C(=O)N3CCN(c4cccc(Cl)c4)CC3)cn(C)c(=O)c2cc1OC	Rin1 Abl inh 17 | Rin1-Abl confirm 32 | GFP quench inactive | GFP quench dose inactive
CC1CCN(C(=O)c2ccc(N3CCOCC3)c([N+](=O)[O-])c2)CC1	Rin1 Abl inh 8.9 (no result: AI-2 QS modul) | Rin1-Abl confirm inactive | GFP quench inactive
COCC(=O)N1CCCCN2[C@H](CO)[C@H](c3ccc(C#Cc4cccnc4)cc3)[C@@H]2C1	none (no result: AI-2 QS modul, sPLA2-III inh, Rin1 Abl inh)
C[C@H](CO)N1C[C@H](C)[C@@H](CN(C)C)Oc2cc(-c3cncnc3)ccc2S1(=O)=O	none (no result: AI-2 QS modul, sPLA2-III inh, Rin1 Abl inh)
Cc1nn(CC(=O)NCc2cccc(F)c2)c(=O)c2cccn12	Rin1 Abl inh 8.6 | Rin1-Abl confirm inactive | GFP quench inactive
CCOc1ccc(NC(=O)Nc2ccc3c(c2)nc(C)n3C)cc1	Rin1 Abl inh 5.7 | Rin1-Abl confirm 11 | GFP quench inactive
C[C@@H]1CCCCO[C@H](CN(C)C(=O)Nc2ccccc2)[C@@H](C)CN([C@H](C)CO)C(=O)c2cc(NS(C)(=O)=O)ccc2O1	none (no result: AI-2 QS modul, sPLA2-III inh, Rin1 Abl inh)
